According to the supplement of paper PMC6555819:

Tests used:
Test in all cases: PBM binding z-score (relative to random genomic background probes); higher = stronger binding; sequences stand for … in GC…GCGATTGACAGCGTAGAATGAAGG
[1] = tested on: FXR:RXRa (NR concentration 270 nM, RXRa partner concentration 90 nM)
Procedure, shortened: (§1)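 Binding z-scores take random background probes as their reference. They come from custom Agilent 4×180K protein-binding microarrays incubated 1 h with ligand-free nuclear receptor dimers, with antibodies against each partner (one per run) detecting binding. Scanned fluorescence was regression-normalized.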

[2] = tested on: LXRa:RXRa (NR concentration 270 nM, RXRa partner concentration 90 nM)
Procedure, shortened: as §1

[3] = tested on: LXRa homodimer (NR concentration 270 nM)
Procedure, shortened: as §1

[4] = tested on: LXRb:RXRa (NR concentration 270 nM, RXRa partner concentration 90 nM)
Procedure, shortened: as §1

[5] = tested on: LXRb homodimer (NR concentration 270 nM)
Procedure, shortened: as §1

[6] = tested on: PPARa:RXRa (NR concentration 270 nM, RXRa partner concentration 90 nM)
Procedure, shortened: as §1

[7] = tested on: PPARg:RXRa (NR concentration 180 nM, RXRa partner concentration 90 nM)
Procedure, shortened: as §1

[8] = tested on: PPARg:RXRa 270nM:90nM, anti-RXR (NR concentration 270 nM, RXRa partner concentration 90 nM)
Procedure, shortened: as §1

[9] = tested on: PPARg:RXRa 30nM:10nM, anti-RXR (NR concentration 30 nM, RXRa partner concentration 10 nM)
Procedure, shortened: as §1

[10] = tested on: PPARg:RXRa 90nM:30nM, anti-RXR (NR concentration 90 nM, RXRa partner concentration 30 nM)
Procedure, shortened: as §1

[11] = tested on: PPARg:RXRa DBDmut IVT, anti-RXR (DBD mutation: RXRa K156A/R161A, NR concentration 270 nM, RXRa partner concentration 90 nM)
Procedure, shortened: as §1

[12] = tested on: PPARg:RXRa IVT, anti-PPARg (NR concentration 270 nM, RXRa partner concentration 90 nM)
Procedure, shortened: as §1

[13] = tested on: PPARg DBDmut:RXRa IVT, anti-PPARg (DBD mutation: PPARg1 K132A/R137A, NR concentration 270 nM, RXRa partner concentration 90 nM)
Procedure, shortened: as §1

[14] = tested on: PPARg DBDmut IVT, anti-PPARg (DBD mutation: PPARg1 K132A/R137A, NR concentration 270 nM)
Procedure, shortened: as §1

[15] = tested on: PPARg homodimer (NR concentration 180 nM)
Procedure, shortened: as §1

[16] = tested on: PXR:RXRa (NR concentration 270 nM, RXRa partner concentration 90 nM)
Procedure, shortened: as §1

[17] = tested on: PXR homodimer (NR concentration 270 nM)
Procedure, shortened: as §1

[18] = tested on: RARa:RXR (NR concentration 270 nM, RXRa partner concentration 90 nM)
Procedure, shortened: as §1

[19] = tested on: RARa homodimer (NR concentration 270 nM)
Procedure, shortened: as §1

[20] = tested on: RARb:RXRa (NR concentration 270 nM, RXRa partner concentration 90 nM)
Procedure, shortened: as §1

Work on CCCGCTAGGTCAATGGTCAGCTAAAGCAGCTCGC yielded a PBM binding z-score [1] of 3.1, a PBM binding z-score [2] of 2.28 and a PBM binding z-score [3] of -0.0501. The PBM binding z-score [4] was 1.61, the PBM binding z-score [5] was 0.293 and the PBM binding z-score [6] was 3.18. It also gave a PBM binding z-score [7] of 5.11, a PBM binding z-score [8] of 5.22 and a PBM binding z-score [9] of 3.41. It also gave a PBM binding z-score [10] of 5.01, a PBM binding z-score [11] of 4.1 and a PBM binding z-score [12] of 3.83. For the same sequence, the PBM binding z-score [13] was -0.504, the PBM binding z-score [14] was -0.484 and the PBM binding z-score [15] was 1.55. It also gave a PBM binding z-score [16] of 1.09, a PBM binding z-score [17] of -0.582 and a PBM binding z-score [18] of 1.91. For the same sequence, the PBM binding z-score [19] was -0.541 and the PBM binding z-score [20] was 3.78.
For CCTACTGGGCCACGAAAGGTCACTGATTCAGTGA, the PBM binding z-score [1] was 2.97, the PBM binding z-score [2] was 4.41 and the PBM binding z-score [3] was 2.54. It also gave a PBM binding z-score [4] of 3.75, a PBM binding z-score [5] of -0.0263 and a PBM binding z-score [6] of 4.32. It also gave a PBM binding z-score [7] of 5.13, a PBM binding z-score [8] of 4.98 and a PBM binding z-score [9] of 2.2. The PBM binding z-score [10] was 4.02, the PBM binding z-score [11] was 5.42 and the PBM binding z-score [12] was 6.08. For the same sequence, the PBM binding z-score [13] was 0.0808, the PBM binding z-score [14] was 0.166 and the PBM binding z-score [15] was 1.93. It also gave a PBM binding z-score [16] of 4.63, a PBM binding z-score [17] of 0.0856 and a PBM binding z-score [18] of 4.94. The PBM binding z-score [19] was 0.447 and the PBM binding z-score [20] was 4.07.
With TCATATAGGGAAAAGGTGAAAGTCGGTGTGGTAA the PBM binding z-score [1] was 1.4, the PBM binding z-score [2] was 1.47 and the PBM binding z-score [3] was 0.577. For the same sequence, the PBM binding z-score [4] was 1.64, the PBM binding z-score [5] was 0.109 and the PBM binding z-score [6] was 4.56. For the same sequence, the PBM binding z-score [7] was 7.27, the PBM binding z-score [8] was 7.61 and the PBM binding z-score [9] was 6.66. For the same sequence, the PBM binding z-score [10] was 8.2, the PBM binding z-score [11] was 3.91 and the PBM binding z-score [12] was 3.56. It also gave a PBM binding z-score [13] of 0.616, a PBM binding z-score [14] of 0.751 and a PBM binding z-score [15] of 1.68. For the same sequence, the PBM binding z-score [16] was 1.21, the PBM binding z-score [17] was 0.873 and the PBM binding z-score [18] was 2.17. For the same sequence, the PBM binding z-score [19] was 1.17 and the PBM binding z-score [20] was 1.9.
Work on CCGAGTAGGCTATGGGGCATTCAGGCAACGGTGA yielded a PBM binding z-score [1] of -0.882, a PBM binding z-score [2] of -1.01 and a PBM binding z-score [3] of -0.67. The PBM binding z-score [4] was -0.799, the PBM binding z-score [5] was -1.07 and the PBM binding z-score [6] was 0.341. The PBM binding z-score [7] was 1.43, the PBM binding z-score [8] was 2.92 and the PBM binding z-score [9] was 0.549. The PBM binding z-score [10] was 2.35, the PBM binding z-score [11] was 0.771 and the PBM binding z-score [12] was 0.867. The PBM binding z-score [13] was -0.695, the PBM binding z-score [14] was -1.15 and the PBM binding z-score [15] was -0.376. The PBM binding z-score [16] was -0.862, the PBM binding z-score [17] was -0.647 and the PBM binding z-score [18] was -0.583. For the same sequence, the PBM binding z-score [19] was -0.463 and the PBM binding z-score [20] was -0.102.
Work on ATCGAAAGGTCGTGAGGTGAGTATTCAGAAAGGC yielded a PBM binding z-score [1] of 5.34, a PBM binding z-score [2] of 4.08 and a PBM binding z-score [3] of -0.0279. The PBM binding z-score [4] was 3.34, the PBM binding z-score [5] was 0.35 and the PBM binding z-score [6] was 5.12. The PBM binding z-score [7] was 4.06, the PBM binding z-score [8] was 4.24 and the PBM binding z-score [9] was 1.5. The PBM binding z-score [10] was 2.96, the PBM binding z-score [11] was 0.173 and the PBM binding z-score [12] was 2.36. The PBM binding z-score [13] was 0.908, the PBM binding z-score [14] was 0.365 and the PBM binding z-score [15] was 1.83. The PBM binding z-score [16] was 3.37, the PBM binding z-score [17] was 0.136 and the PBM binding z-score [18] was 4.62. The PBM binding z-score [19] was 0.587 and the PBM binding z-score [20] was 4.08.
CTCGAAAGGTCGTGCGCAGGTGAGTATACCAAAC was tested, and the PBM binding z-score [1] was 5.71, the PBM binding z-score [2] was 4.35 and the PBM binding z-score [3] was 0.33. The PBM binding z-score [4] was 3.84, the PBM binding z-score [5] was 0.153 and the PBM binding z-score [6] was 5.58. For the same sequence, the PBM binding z-score [7] was 3.34, the PBM binding z-score [8] was 4.47 and the PBM binding z-score [9] was 1.36. The PBM binding z-score [10] was 2.98, the PBM binding z-score [11] was 0.325 and the PBM binding z-score [12] was 2.29. For the same sequence, the PBM binding z-score [13] was 0.196, the PBM binding z-score [14] was 0.413 and the PBM binding z-score [15] was 1.83. The PBM binding z-score [16] was 3.65, the PBM binding z-score [17] was -0.0048 and the PBM binding z-score [18] was 4.48. The PBM binding z-score [19] was 0.0809 and the PBM binding z-score [20] was 4.19.
For GCTGCTAGGTCAGGTTGGCCAGCTAACGGGTACG, the PBM binding z-score [1] was 1.01, the PBM binding z-score [2] was 0.472 and the PBM binding z-score [3] was -0.875. For the same sequence, the PBM binding z-score [4] was 0.118, the PBM binding z-score [5] was -0.715 and the PBM binding z-score [6] was 1.32. It also gave a PBM binding z-score [7] of 0.322, a PBM binding z-score [8] of 0.756 and a PBM binding z-score [9] of -0.322. The PBM binding z-score [10] was 0.219, the PBM binding z-score [11] was 2.74 and the PBM binding z-score [12] was 2.24. For the same sequence, the PBM binding z-score [13] was -0.719, the PBM binding z-score [14] was -0.956 and the PBM binding z-score [15] was 0.0382. It also gave a PBM binding z-score [16] of -0.079, a PBM binding z-score [17] of -0.624 and a PBM binding z-score [18] of 0.336. The PBM binding z-score [19] was -0.755 and the PBM binding z-score [20] was 3.1.
